# Screening data: PubChem, National Center for Advancing Translational Sciences (NCATS)
# IL-1B inflam inh: qHTS for Inhibitors of Inflammasome Signaling: IL-1-beta AlphaLISA Primary Screen; THP-1 LPS/ATP IL-1B secretion, AlphaLISA, 16 h; active compounds read low; activity change, % at 57.5 µM; actives 4.7% (n = 360,000); AID 743279, 2014; in the data active = activity change below about -50%; inconclusive = mostly about -30% to -49%; also: % is scaled to controls: 0 for no effect and ±100 for the full control effect
#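 Secreted IL-1B measured by AlphaLISA bead assay after 16 h compound exposure of THP-1 cells; compounds (final up to 57.5 uM) added 1 h before LPS (250 ng/mL) and ATP (1.25 mM) stimulation; lower signal means less secretion.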
# DT40 TDP1 no CPT: qHTS for Inhibitors of human tyrosyl-DNA phosphodiesterase 1 (TDP1): qHTS in cells in absence of CPT; DT40 Tdp1-/- hTDP1 cells, no CPT, ATP luminescence, 48 h; Potency, µM (series often up to 46.2 µM), without a hit: at the highest dose activity change, negative = growth inhibition, hits mostly inhibitors; actives 15% (n = 420,000); also: potency is read from the fitted curve at half-maximal effect; % is scaled to controls: 0 for no effect and ±100 for the full control effect; nearly all actives have a fitted effect of over 55% in size
#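 Cells were dispensed at 400 per well, compounds added by pin tool, plates incubated ≥48 hr at 37 °C, then CellTiter-Glo added for 30 min at room temperature before luminescence reading. Line: DT40 Tdp1-/- complemented with hTDP1; camptothecin omitted.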
# TDP1 cell CPT: qHTS for Inhibitors of human tyrosyl-DNA phosphodiesterase 1 (TDP1): qHTS in cells in presence of CPT | chicken DT40 Tdp1-/-;hTDP1 cells + 20 nM CPT, ATP luminescence, 48 h | Potency, µM (titrated, usually from 46.2 µM), without a hit: top-dose activity change, negative = growth inhibition, actives largely listed as inhibitors | actives 12% (n = 420,000); also: potency is read from the fitted curve at half-maximal effect; % is scaled to controls: 0 for no effect and ±100 for the full control effect; nearly all actives have a fitted effect of over 55% in size
#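 Cell growth measured by CellTiter-Glo luminescence after a minimum 48 h, 37 C compound exposure with 20 nM CPT in Tdp1-knockout DT40 cells stably expressing hTDP1, seeded 400/well; qHTS titration format.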
# D3 ag: qHTS of D3 Dopamine Receptor Agonist: qHTS; D(3) dopamine receptor (Homo sapiens), P35462; D3R DiscoveRx beta-arrestin cells, luminescence, 90 min; max activation, %; actives 0.58% (n = 410,000); AID 652048, 2013; in the data active = max activation above about 30%; also: 0% is about no effect
# Target sequence (P35462 whole entry, looked up): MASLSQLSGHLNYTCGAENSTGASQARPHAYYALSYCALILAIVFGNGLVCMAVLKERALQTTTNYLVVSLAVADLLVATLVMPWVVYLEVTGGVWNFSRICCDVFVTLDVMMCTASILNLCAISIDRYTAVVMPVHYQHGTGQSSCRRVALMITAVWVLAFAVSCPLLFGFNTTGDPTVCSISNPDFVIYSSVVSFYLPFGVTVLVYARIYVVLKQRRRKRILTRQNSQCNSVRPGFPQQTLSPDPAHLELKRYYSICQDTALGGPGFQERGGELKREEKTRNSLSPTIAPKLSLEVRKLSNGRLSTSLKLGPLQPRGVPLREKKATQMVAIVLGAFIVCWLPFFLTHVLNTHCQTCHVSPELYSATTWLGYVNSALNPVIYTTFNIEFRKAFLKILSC
#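 Agonist mode: compounds and dopamine controls were applied to plated cells for 90 min at 37 degrees C after an overnight attachment at 1500 cells/well. Luminescent read-out followed 30 - 60 minutes at room temperature with DiscoveRx detection reagent.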
# ClpP mod: qHTS Assay for Activators of ClpP; Potency, µM (titrated, usually from 57.5 µM), for inactives: at the highest dose activity change, negative = active; AID 651965, 2013; actives 1.9% (n = 340,000); ATP-dependent Clp protease proteolytic subunit (Bacillus subtilis (strain 168)), P80244; purified B. subtilis ClpP, FRET peptide cleavage, 20 min; active = well fitted falling curve with a large enough effect; inconclusive = small, poorly fitted or top-dose-only effect; inactive = no such curve, though single readings can be large or run the other way; also: potency is read from the fitted curve at half-maximal effect; the source files actives as falling curves though it sought activators and does not explain the sign; nearly all actives have a fitted effect of over 65% in size
# Target sequence (P80244 whole entry, looked up): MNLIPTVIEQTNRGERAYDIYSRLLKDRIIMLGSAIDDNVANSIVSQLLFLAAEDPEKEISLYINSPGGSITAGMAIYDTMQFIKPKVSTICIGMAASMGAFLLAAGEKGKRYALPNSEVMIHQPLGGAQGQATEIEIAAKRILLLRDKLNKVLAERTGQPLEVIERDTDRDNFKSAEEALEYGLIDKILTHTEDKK
#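 Purified B. subtilis ClpP, 10 microg/mL final in Tris/HCl pH8 with KCl, BSA, glycerol and Tween-20, cleaved an Abz/nitrotyrosine-quenched decapeptide. Fluorescence (ex 320, em 430) was read at 0 and 20 min at room temperature. Delta was normalized to 5.8 microM ADEP and DMSO/no-enzyme controls.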
# D3 antag: qHTS of D3 Dopamine Receptor Antagonist: qHTS; actives 2.5% (n = 360,000); D3R cells, DiscoveRx beta-arrestin luminescence, antagonist mode; active compounds read low; D(3) dopamine receptor (Homo sapiens), P35462; max response, negative = inhibition, %; AID 652054, 2013; in the data active = max response below about -50%; inconclusive = no clear call, values can overlap the other calls; also: % is scaled to controls: 0 for no effect and ±100 for the full control effect
#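 Cells plated overnight at 1500 cells/well, then exposed to library compounds with dopamine controls for 90 minutes at 37 degrees C. DiscoveRx reagent added for 30–60 minutes at room temperature; luminescence read, quantitative HTS format.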
# * hit, by the source's call; ? = inconclusive; . = not tested or not shown; ! = repeats disagree. Compounds with a hit are over-represented: about 21% of the library has one in this group of screens. Unless noted, calls follow the shape of the dose curve; as a rule, active = well fitted inhibition curve with a large enough effect; inconclusive = small, poorly fitted or top-dose-only effect; inactive = flat fitted curve, though single readings scatter.
SMILES,IL-1B inflam inh,DT40 TDP1 no CPT,TDP1 cell CPT,D3 ag,ClpP mod,D3 antag
CCc1ccc(NC(=O)Nc2ccc3c(c2)CCC3)cc1,-4,-1%,-8%,-3,-4%,-10
CC(C)(C)OC(=O)N1CCN(c2ccc(NC(=O)c3ccco3)cc2)CC1,-2,16µM*,18µM*,2,.,10
CCCC1c2ccc(C)n2CCN1C(=O)Nc1ccccc1Cl (stereo unspecified),-21,21µM*,-28%,3,-25%,28
Cc1ccc2cc3cc(C(=O)NCCCN4CCCC4)oc3nc2c1,-51*,14%,2%,-17,3%,-13
CCCCNC(=O)c1cc2c(=O)n(CC)c3ccccc3c2s1,-20,23µM*,?,-26,-1%,0
COc1cc(C)c(/C=C(\C#N)C(=O)Nc2ccc(C)cc2)cc1C(C)C,-10,?,-10%,-43,-2%,?
CCCCCCCCN1C(=O)[C@H](CC(=O)N2CCCC2)C[C@@]2(C(=O)OC)CC(C)(C)CC=C12,-5,?,9.2µM*,-4,0%,-10
Cc1ccc(C)c(NC(=O)CCN2CCc3ccccc3C2)c1,18,?,?,-14,.,-108*
COc1ccc(OCCN2CCC(C(=O)NC(c3ccccc3)c3ccc4ccccc4n3)CC2)cc1 (stereo unspecified),-80*,?,?,-13,-6%,-102*
CCCCCCSc1cccc(-c2nc3ccccn3c2NCc2ccccc2)c1,-30,16µM*,16µM*,96*!,4%,178
CCn1c(C(=O)N2CCc3ccccc3C2)cc2oc3ccccc3c21,-4,?,?,-2,-17%,8
Cc1nn(Cc2ccccc2)c(=O)c2nn(-c3ccc(Cl)cc3)c(C)c12,-70*,21µM*,?,-10,-8%,-27
CC1(C(=O)NS(=O)(=O)c2ccccc2Cl)CCN1C(=O)CCc1ccccc1 (stereo unspecified),-19,-4%,-11%,0,-3%,-23
CCOC(=O)COc1nc(OC)nc(N2CCOCC2)n1,0,8%,4%,4,0%,29
Cc1nn(-c2ccccc2)c(C)c1C(=O)OCC(=O)Nc1ccccc1Cl,6,-4%,2%,1,-1%,9
COc1ccc(-c2ccc(C#N)c(SCC(=O)NCc3ccco3)n2)cc1OC,27,?,-7%,2,.,-5
CCN(CC)CCn1c2c(c(SCC(=O)Nc3nc4ccccc4s3)nc1=O)CCC2,-99*,?,-2%,6,-2%,-5
CCN1CCOC(CC(=O)Nc2ccc([N+](=O)[O-])cc2)C1=O (stereo unspecified),-2,?,15µM*,-3,.,-15
Cc1nc(C(=O)N2CCCC(C(=O)c3cccc(OC(C)C)c3)C2)cs1 (stereo unspecified),14,15µM*,10µM*,3,-4%,14
COc1ccc(OC)c(/C=C/c2sc3ccccc3[n+]2C)c1,.,?,?,.,1%,.
Cc1c(C(=O)NCCCN2CCOCC2)oc2c1C1(CCC2)SCCS1,0,23µM*,12µM*,-6,7%,-27
O=C(N[C@H]1C/C=C\C[C@H](CC(=O)N(CCO)Cc2ccccc2)C(=O)NC[C@H](c2ccccc2)OC1=O)OCC1c2ccccc2-c2ccccc21,-2,6.5µM*,6.5µM*,0,-2%,-17
Cc1c(CCOC(=O)CC23CC4CC(CC(C4)C2)C3)sc[n+]1CC(=O)c1ccc(Br)cc1,-61*,26µM*,?,-2,-5%,3
COc1ccc(/C=N/NC(=O)c2ccncc2)cc1CN1CCN(c2ccc(F)cc2)CC1,-4,?,-16%,-14,1%,-55*
Cc1cccc(C)c1OCc1cc(C(=O)NCC2CCCCC2)no1,-10,19%,-15%,1,1%,2
SMILES,IL-1B inflam inh,DT40 TDP1 no CPT,TDP1 cell CPT,D3 ag,ClpP mod,D3 antag
O=S(=O)(c1ccc2ccccc2c1)N1CCN(c2ccc(O)cc2)CC1,29,8.2µM*,6.5µM*,0,0%,-18
COc1ccc(N(C)S(=O)(=O)c2cccc(C(=O)NCC3CCCO3)c2)cc1 (stereo unspecified),-7,-29%,?,-5,-2%,-15
COc1ccc(NC(=O)c2ccc(NC(=O)CCS(=O)(=O)c3cccs3)cc2)cc1OC,.,?,-26%,5,2%,.
COc1ccc(CCNC(=O)COc2cc(O)c3c(c2)OC(C)(C)CC3=O)cc1OC,-5,18µM*,?,0,0%,-4
CC(=O)N(C)c1ccc(OCC(O)Cn2c(C)nc3ccccc32)cc1 (stereo unspecified),0,6.5µM*,5.8µM*,7,.,17
COc1ccccc1CNS(=O)(=O)c1c(C(=O)N2CCC(C)CC2)c(C)n(C)c1C,.,-23%,-10%,-10,-4%,.
Cc1[nH]c2ccccc2c1C(c1ccccn1)N1CCCC1 (stereo unspecified),-25,16µM*,?,7,.,4
CC1(C)Oc2ccccc2OC1(O)c1ccc2ccccc2n1 (stereo unspecified),5,18µM*,?,-5,-1%,-18
COc1ccc(CC2(CO)CCN(Cc3cccn3-c3ccccn3)CC2)cc1,?,-26%,-18%,-15,.,-22
CCCCC(=O)N(C)c1c(CC)nc2c(OCC(=O)c3ccc(Cl)cc3Cl)cccn12,.,?,23µM*,1,-9%,-21
CC(=O)Oc1ccc(C(=O)Nc2ccc3c(c2)C(=O)N(CCC(=O)O)C3=O)cc1,-7,18%,13%,-9,28µM*,9
Cc1cc(C)cc(NC(=O)CSc2c(C(C)C)cnc3c2c(=O)n(C)c(=O)n3C)c1,.,?,?,4,-2%,.
COc1ccc(OC)c(/C=C/c2cc3ccccc3c[n+]2C)c1,.,2µM*,2.8µM*,.,-1%,.
CC(C)(C)OC(=O)NCCCC[C@H](NC(=O)c1nc[nH]c1C(=O)NCc1ccc(CNC(=O)OC(C)(C)C)cc1)C(=O)OC(C)(C)C,-17,16µM*,?,4,1%,6
COc1cc(CN2c3ccc(Br)cc3C(=O)CS2(=O)=O)cc(OC)c1,.,?,?,.,1%,.
